In the library only some 1.3% were active in any assay of this set; here they are far more common.
PREPL inh: human PREPL enzyme inhibition | AID 2751 | recombinant PREPL, fluorescence polarization activity-based probe | inhibition, % at 5.96 µM | Q4J6C6 | 0.68% of 320,000 active;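 also: 0% = enzyme with DMSO and 100% = wells lacking enzyme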
Target sequence (Q4J6C6 whole entry, looked up): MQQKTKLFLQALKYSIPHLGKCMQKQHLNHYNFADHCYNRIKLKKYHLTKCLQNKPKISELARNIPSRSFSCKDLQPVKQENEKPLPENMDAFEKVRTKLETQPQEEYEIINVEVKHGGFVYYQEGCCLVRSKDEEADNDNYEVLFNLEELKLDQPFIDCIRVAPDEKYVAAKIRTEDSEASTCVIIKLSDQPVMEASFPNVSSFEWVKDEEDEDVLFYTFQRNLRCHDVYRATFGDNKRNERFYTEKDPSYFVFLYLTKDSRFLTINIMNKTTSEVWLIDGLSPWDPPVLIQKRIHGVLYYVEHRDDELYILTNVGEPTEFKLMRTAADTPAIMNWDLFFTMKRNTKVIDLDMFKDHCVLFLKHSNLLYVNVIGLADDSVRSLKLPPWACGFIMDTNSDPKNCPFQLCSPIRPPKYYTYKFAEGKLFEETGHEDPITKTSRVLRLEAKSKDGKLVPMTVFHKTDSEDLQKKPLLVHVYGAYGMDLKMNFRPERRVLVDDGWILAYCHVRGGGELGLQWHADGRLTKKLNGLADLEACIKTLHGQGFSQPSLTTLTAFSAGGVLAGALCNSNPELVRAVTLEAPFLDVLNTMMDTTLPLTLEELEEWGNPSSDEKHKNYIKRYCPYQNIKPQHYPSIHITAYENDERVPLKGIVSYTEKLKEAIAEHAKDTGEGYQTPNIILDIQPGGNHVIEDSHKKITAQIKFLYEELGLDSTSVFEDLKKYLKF
LYPLA2 inh: LYPLA2 (human) inhibition in PME1 counter-screen; O95372; recombinant LYPLA2, FP-Rh probe fluorescence polarization; inhibition, % at 5.9 µM; 0.38% of 320,000 active; AID 2177;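 active = inhibition above the screen-wide mean plus 3 SD, limit set per campaign, cut at about 26% in these data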;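 also: 0% = LYPLA2 with DMSO and 100% = wells lacking LYPLA2 enzyme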
Fam108B inh: counter-screen for RBBP9 inhibitors: inhibitors of mouse Fam108B; 0.33% of 300,000 active; inhibition, % at 9.51 µM; recombinant Fam108B, FP-Rh probe fluorescence polarization;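 active = inhibition above the screen mean inhibition plus 3 SD, computed separately per campaign, cut at about 18% in these data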;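 also: inhibitors lower polarization as less probe binds the enzyme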
PME-1 inh: blocks human protein phosphatase methylesterase 1. Q9Y570. recombinant PME-1, FP-Rh probe fluorescence polarization. inhibition, % at 5.9 µM. 0.53% of 320,000 active;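 active = inhibition above the campaign mean of all compounds plus 3 SD, cut at about 26% in these data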;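 also: competitive labeling of PME-1 active site by serine hydrolase directed probe; 0% = PME-1 with DMSO and 100% = wells lacking PME-1 enzyme; inhibitors block probe labeling so polarization falls and inhibition rises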
LYPLA1 counter: counter-screen for PME1 inhibitors: inhibitors of human LYPLA1 | recombinant LYPLA1, FP-Rh probe fluorescence polarization | inhibition, % at 5.9 µM | 0.16% of 320,000 active;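 active = inhibition above the mean of all tested compounds plus 3 SD, set per campaign, cut at about 14% in these data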;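 also: inhibitors block serine hydrolase probe labeling of LYPLA1 so polarization falls; 0% = enzyme with DMSO and 100% = wells lacking LYPLA1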
PREPL confirm: human PREPL inhibition, confirmation; recombinant PREPL, fluorescence polarization activity probe; 67% of 2,000 active; AID 2803; shares compounds with PREPL inh; inhibition, % at 5.96 µM;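 also: 0% = protein with DMSO and 100% = wells lacking protein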
* = called active by the depositor. Rule as the data show it, unless noted: active = inhibition above about 43%; inactive = the rest.

`c1ccc(C(c2nnnn2Cc2ccco2)N2CCN(c3nc4ccccc4s3)CC2)cc1` (centres undefined) gave PREPL inh 44*, LYPLA2 inh 3, Fam108B inh -6, PME-1 inh -1, LYPLA1 counter 0 and PREPL confirm 41.
`Cc1cc(C(=O)OCC(=O)NC(C)C)c2ccccc2n1` gave PREPL inh 17, LYPLA2 inh 3, Fam108B inh 10, PME-1 inh 4 and LYPLA1 counter -1.
`CCC(CO)Oc1cc(NCc2ccc(Cl)cc2)c2ncn(C(C)C)c2c1` (centres undefined) gave PREPL inh 48* and PREPL confirm 23.
Screening Oc1ccc2ccccc2c1/C=N/Nc1ccccc1 returned PREPL inh 1, LYPLA2 inh 7, Fam108B inh 9, PME-1 inh 2 and LYPLA1 counter 5.
C#CCOCCOCCOCCNc1nc(N2CCN(C(=O)CCCCCCCCCCNC(=O)[C@H](CCCCN)n3cc(CCCC(=O)O)nn3)CC2)nc(N2CCN(C(=O)CCCCCCCCCCNC(=O)[C@H](CCCN=C(N)N)n3cc(C[C@@H](C)CC)nn3)CC2)n1 was read as PREPL inh 44*, LYPLA2 inh -10, Fam108B inh -3, PME-1 inh -5, LYPLA1 counter -8 and PREPL confirm 35.
`O=C(CNc1ccc(Br)cc1)Nc1cccc(S(=O)(=O)N2CCCC2)c1` gave PREPL inh 6, LYPLA2 inh -6, PME-1 inh 9 and LYPLA1 counter -4.
Screening O=C(C1=C[C@H](c2ccc(Br)cc2)C[C@H](OCc2ccc(CO)cc2)O1)N1CCOCC1 returned PREPL inh 43*, LYPLA2 inh -1, Fam108B inh 6, PME-1 inh 4, LYPLA1 counter -1 and PREPL confirm 43.
O=C(C1=C[C@@H](c2ccc(Br)cc2)C[C@@H](OCc2ccc(CO)cc2)O1)N1CCOCC1 was read as PREPL inh 44*, LYPLA2 inh -1, Fam108B inh 2, PME-1 inh -6, LYPLA1 counter -5 and PREPL confirm 51*.
`O=C(NCC(=O)N1CCN(C/C=C/c2ccccc2)CC1)c1ccc(Br)cc1` gave PREPL inh 20.
O=C(O)/C=C\C(=O)Nc1ccc(N2CCN(c3ccc(Cl)cc3)CC2)cc1 was read as PREPL inh 48*, LYPLA2 inh 6, Fam108B inh 2, PME-1 inh 5, LYPLA1 counter 6 and PREPL confirm 29.
`O=[N+]([O-])c1c(N2CCN(CCO)CC2)nc2ccccn12` gave PREPL inh -6, LYPLA2 inh 4, Fam108B inh -3, PME-1 inh -4 and LYPLA1 counter 3.
For COc1ccc(NC(=O)C2CCN(S(=O)(=O)c3c(C)noc3/C=C/N(C)C)CC2)cc1 the results were PREPL inh 6, LYPLA2 inh 6, Fam108B inh -3, PME-1 inh 13 and LYPLA1 counter -2.
`O=C(Cn1cc(C(F)(F)F)cc(Cl)c1=O)NC1CCS(=O)(=O)C1` (centres undefined) gave PREPL inh -6, LYPLA2 inh 4, PME-1 inh 6 and LYPLA1 counter -2.
C(=N\Nc1nc2ccccc2[nH]1)/c1cccs1 was read as PREPL inh 19, LYPLA2 inh -3, Fam108B inh 5, PME-1 inh -17 and LYPLA1 counter -3.
`Cc1ccc(N=Cc2cccc(O)c2O)c(C)c1` gave PREPL inh 56*, LYPLA2 inh 2, Fam108B inh 8, PME-1 inh 24, LYPLA1 counter -2 and PREPL confirm 7.
Screening NC(=O)COC(=O)C1c2ccccc2Oc2ccccc21 returned PREPL inh 1, LYPLA2 inh 1, Fam108B inh 7, PME-1 inh -12 and LYPLA1 counter -7.
For C/C(=N\Nc1nc2ccccc2[nH]1)c1ccc2c(c1)OCCO2 the results were PREPL inh 18, LYPLA2 inh 2, Fam108B inh 7, PME-1 inh -31 and LYPLA1 counter 2.

Bioassay records: PubChem, The Scripps Research Institute Molecular Screening Center
